Screening data (PubChem BioAssay)
Only some compounds are listed: those with a hit (about 4.2% of all), similar ones and a draw of the others.
NALP3 yeast inh: NALP3 inflammasome inhibitors in reconstituted yeast, primary screen, luminescence, uHTS; Yeast reconstituted NLRP3/ASC/caspase-1, beta-gal luminescence, 24 h; inhibition, % at 10 µM; 330,000 compounds, 0.39% hits; AID 2825, 2010;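 active means inhibition of 50% or more; inactive means inhibition below 50%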;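 further: plate controls were induced DMSO wells for no effect and uninduced yeast grown without galactose for full effect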
tim10-1 inh: growth inhibitors of tim10-1 mutant yeast, primary screen, luminescence, uHTS; S. cerevisiae tim10-1 ts strain growth, BacTiter-Glo, 24 h; inhibition, % at 20 µM; 330,000 compounds, 2.2% hits;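 active means inhibition of at least 40%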;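 further: mutant grown at 25 °C; 0% = DMSO wells with yeast and 100% = wells holding no yeast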
tim23-1 inh: growth inhibitors of tim23-1 mutant yeast, primary screen, luminescence, uHTS | S. cerevisiae tim23-1 growth, BacTiter-Glo luminescence, 24 h | inhibition, % at 20 µM | 330,000 compounds, 1.3% hits | AID 463212, 2010;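 active means growth inhibition of the mutant yeast at or above 50%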;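 further: temperature-sensitive mutant grown at 25 °C; plate controls were DMSO-treated mutant yeast for no effect and medium wells lacking yeast for full effect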
NALP1 inh: NALP1 inflammasome inhibitors in reconstituted yeast, colorimetric, S. cerevisiae, triplicate retest; 280,000 compounds, 0.61% hits; inhibition, % at 10 µM; S. cerevisiae NALP1/ASC/caspase-1 growth, X-gal OD620, 72 h; in the data active means inhibition mostly above about 24%, no sharp cut-off; inactive means mostly below about 32%
TIM10 inh: growth inhibitors of isogenic TIM10 control yeast, primary screen, counter-screen for tim10-1 yeast inhibitor project, luminescence, uHTS; S. cerevisiae TIM10 strain growth, BacTiter-Glo luminescence, 24 h; inhibition, % at 10 µM; 330,000 compounds, 1.4% hits;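 active means inhibition of 40% or more at the single tested concentration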;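 further: wild-type TIM10 isogenic control strain grown at permissive 25 °C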
V-ATPase pH: regulators of yeast V-ATPase proton pumping, primary screen, pHLuorin cytosolic pH fluorescence | S. cerevisiae | response, % at 10 µM | 350,000 compounds, 0.37% hits | AID 504577, 2011; in the data active means response mostly above about 7.3%, no sharp cut-off; inactive means mostly below about 5.4%; further: actives read high
tim23-1 confirm: tim23-1 mutant yeast growth inhibitors, confirmation, luminescence, single concentration; S. cerevisiae tim23-1 growth, BacTiter-Glo luminescence, 24 h; inhibition, % at 20 µM; AID 463218, 2010; 4,400 compounds, 83% hits; shares compounds with tim23-1 inh;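 active means inhibition above about 39% in either of two replicate wells at 20 µM, limit read from the data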;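 further: temperature-sensitive tim23-1 mutant grown at 25 °C; 0% = DMSO wells with yeast and 100% = medium wells without yeast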
VATPase regulator: yeast V-ATPase proton pumping modulators, confirmation, S. cerevisiae, pH-sensitive GFP, second cherry-pick; shares compounds with V-ATPase pH; S. cerevisiae pHLuorin cytosolic pH, V-ATPase proton transport; response, % at 10 µM; 980 compounds, 2% hits; AID 602197, 2012; in the data active means response above about 24%;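 further: plate controls were vehicle wells for no effect and positive control wells for full effect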
* hit, by the source's call; nt = not tested or not shown.

SMILES	NALP3 yeast inh	tim10-1 inh	tim23-1 inh	NALP1 inh	TIM10 inh	V-ATPase pH	tim23-1 confirm	others
COc1ccccc1Nc1nc2ccc(C)cc2n2cnnc12	17	32	51*	0	21	-1	32
COCCn1nnnc1C(c1ccc(OC)c(OC)c1)N1CCN(C(=O)c2ccco2)CC1 (stereo not drawn)	18	-15	18	1	-3	1	nt
C[C@@]12C(=O)Nc3cc(F)c(F)cc3C(=O)N1[C@H]1c3cc(Cl)ccc3OC[C@@H]1[C@@H]2c1ccccc1	9	22	51*	nt	23	4	44*
COCCNC(=S)N/N=C1\CC(C)CC(C)(C)C1 (stereo not drawn)	6	36	7	-9	4	-3	nt
Cc1ccc2oc(C(=O)N3CCN(CC(=O)NC(C)C)CC3)c(C)c2c1	14	-6	-4	10	-6	4	nt
Cc1cc(NC(=O)C(C)SCC(=O)Nc2ccccc2C(C)(C)C)no1 (stereo not drawn)	10	16	21	nt	10	9.9*	nt	VATPase regulator=-4
Cc1cccc(C(=O)NC(=S)Nc2ccccc2C(F)(F)F)c1	26	30	51*	20	22	-2	38*
CCn1cc(Br)c(C(=O)Nc2ccc(F)c(Cl)c2)n1	-3	28	53*	10	27	-2	44*
Cc1ccc(C(=O)N/C(=C/c2ccccc2)C(=O)NCC2CCCO2)cc1 (stereo not drawn)	1	3	2	2	15	1	nt
CN(C)c1cc[n+](CC(=O)c2ccc(OC(F)F)cc2)cc1	10	-14	7	nt	-10	-1	nt
Cc1ccc(C2=NS(=O)(=O)N(C)C(C(=O)Nc3ccc(F)cc3F)=C2)cc1	19	5	-7	13	4	2	nt
COc1ccccc1C(=O)Nc1cccc(C(=O)c2ccccc2)c1	33	-5	33	4	-6	0	nt
NC(=O)c1ccc(NC(=O)COC(=O)C2COc3ccccc3O2)cc1 (stereo not drawn)	5	-2	-1	nt	-3	2	nt
Cc1nn(CC(C)C)c(Cl)c1C(=O)N(C)CC(=O)Nc1ccc(Cl)cc1	nt	nt	nt	nt	nt	1	nt
CCc1nccn1CCC(=O)NC1CC(C)(C)Cc2c1cnn2-c1cccc(F)c1 (stereo not drawn)	-3	15	8	15	5	4	nt
CCN(C(=S)NC(=O)c1ccccc1Br)C1CCCCC1	18	28	58*	26	35	-1	44*
CCOC(=O)c1cnc(-n2nc(C)cc2C)nc1NCCc1ccccc1	15	16	51*	15	7	-2	58*
COc1ccc(Br)cc1/C=C\C(=O)NCc1cccnc1	1	-2	-3	-2	5	-2	nt
CCCCN(C(=O)c1ccc(C)cc1)c1c(N)n(CCC)c(=O)[nH]c1=O	11	15	53*	7	23	-2	54*
CCCNC(=O)C1(CC2CC(c3ccccc3)=NO2)CCN(C(=O)CCCCCBr)CC1 (stereo not drawn)	7	-8	3	nt	-8	2	nt
COc1cc(CC(=O)NCCCc2ccccc2)cc(OC)c1OC	1	-4	7	17	18	-1	nt
COc1cc2sc3ccc(C#CC4(O)CCCCC4)cc3c(=O)c2cc1OC	-51	35	33	nt	26	-3	nt
COc1ccc(N(CC(=O)NC2CCCCC2C)S(=O)(=O)c2c(C)nn(C)c2C)cc1 (stereo not drawn)	14	3	8	4	9	0	nt
COc1cc(/C=C/c2ccc3cccc(O)c3n2)ccc1O	27	33	52*	-4	36	-1	66*
Cc1ccc(S(=O)(=O)N2CCN(C(=O)COC(=O)CCOc3ccccc3C)CC2)cc1	7	21	9	nt	0	12*	nt	VATPase regulator=3
SMILES	NALP3 yeast inh	tim10-1 inh	tim23-1 inh	NALP1 inh	TIM10 inh	V-ATPase pH	tim23-1 confirm	others
FC(F)Sc1ccc(NC(=S)NC(c2ccccc2)c2ccccc2)cc1	11	8	1	10	12	1	nt
CCn1cc(Br)c(C(=O)Nc2ccc(Cl)cc2Cl)n1	19	39	94*	-10	20	-2	38
COc1ccc(Cn2cc3c(-c4ccc(F)cc4)nnc-3c3cc(OC)c(OC)cc32)cc1	3	7	12	23	8	0	nt
COC(=O)[C@@]1(C)[C@H]2C(=O)N(Cc3ccccc3)C(=O)[C@H]2[C@H]2CN=C(SCc3ccc(Cl)cc3)N21	nt	24	51*	nt	18	4	30
COC(=O)C1=C(C(=O)OC)[C@@H]2N(Cc3ccccc3)c3ccccc3[C@@]23C[C@@H](CO)N(C(=O)NC2CCCC2)C3=N1	8	-4	4	nt	8	0	nt
COc1ccc(N2CCN(Cc3nc(N)nc(Nc4ccc(C)c(Cl)c4)n3)CC2)cc1	11	19	44	-4	28	-2	nt
O=C(CN1CCCCC1)Nc1nnc(-c2ccc([N+](=O)[O-])cc2)s1	34	-10	91*	1	6	1	24
CCCCC(=O)NC(c1ccc(Cl)cc1)c1ccc2cccnc2c1O (stereo not drawn)	14	-19	56*	nt	-42	4	49*
C[C@@]12CCC=C[C@H]1[C@H](c1ccc3ccccc3c1Br)N(Cc1ccccc1)C2=O	16	32	47	nt	19	-3	nt
CC1CCCCN1C(=O)COC(=O)c1ccc(=O)n(Cc2ccccc2)n1 (stereo not drawn)	18	-12	-5	nt	-1	1	nt
CCc1c(O)nc(SCC(=O)N2CCc3cc(OC)c(OC)cc3[C@@H]2C)[nH]c1=O	8	-5	-5	20	1	1	nt
O=c1c2cn[nH]c2nc(SCc2c(F)cccc2F)n1-c1ccc(Cl)cc1	1	19	52*	15	18	-1	54*
COc1ccc(CCNC(=O)c2nn(C)cc2Cl)cc1	9	7	14	36	11	5	nt
CC1(C)OC(=O)C(=Cc2ccc[nH]2)C(=O)O1	-2	12	76*	19	5	-3	53*
CCC(=O)NC(c1ccc(C)cc1)c1cc(Cl)c2cccnc2c1O (stereo not drawn)	5	27	54*	nt	-34	-4	58*
OCC(CO)(CO)N=Cc1cc(Br)ccc1O	3	30	59*	-5	14	-3	56*
CCC(C)Sc1cccc(-c2nc3cnccn3c2NC2CCCCC2)c1 (stereo not drawn)	9	21	50	nt	19	5	41*
O=C(COC(=O)CC1CCCC1)Nc1ccc(Cl)cc1	14	36	62*	nt	26	0	55*
